Laboratory results as given in PubChem BioAssay AID504408 (Broad Institute, 2011).
The whole screen tested about 300,000 compounds, of which about 5,200 (1.7%) were called active. The sample holds actives, similar compounds and a random draw of the others, so the mix is not that of the screen. Values without a mark were called inactive.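 The calls were made as follows: active = mean replicate activation of at least 50% with a set share of replicates each reaching 50%; inconclusive = only one of those two conditions met; inactive = mean below 50% and too few replicates reaching it.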

Assay: HSF-1 response element luciferase induction – NIH3T3-HGL cells, MG132 stress, luminescence, single point, primary screen (AID 504408);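 also: 0% = median of the neutral control wells and 100% = twice that signal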
Conditions: NIH3T3-HGL HSF-1 luciferase reporter, MG132, 8 h; at 9 µM; hits give high values; 100% = twice DMSO control signal

| SMILES | activation |
| --- | --- |
| COc1ccc(C2=NOC(Cn3nc(C(=O)NCc4ccc5c(c4)OCO5)cc3-c3ccccc3)C2)cc1 (centres undefined) | 7.07% |
| O=S(=O)(Nc1ccc(O)c2ccccc12)c1ccc(OC(F)(F)F)cc1 | -68.7% |
| CC1(c2ccc(Cl)cc2Cl)NC(=O)N(CC(=O)Nc2cccnc2Cl)C1=O (centres undefined) | -7.46% |
| O=C(COC(=O)/C=C/c1nc2ccccc2s1)Nc1ccccc1Oc1ccccc1 | 54.4% (active) |
| Cn1c(=S)sc2ccc3ccccc3c21 | -1.53% |
| Cc1cc(OCC(=O)N(C)c2c(N)n(Cc3ccccc3)c(=O)[nH]c2=O)c(C(C)C)cc1Cl | -0.115% |
| c1ccc(-c2c[nH]c(-c3ccccc3)c2)cc1 | -83.8% |
| Cc1cccc(C2C3=C(CCCC3=O)N=C3c4ccccc4C(=O)C32)c1 (centres undefined) | 78.2% (active) |
| CC(OC(=O)CNC(=O)c1ccco1)C(=O)Nc1ccc(Cl)cn1 (centres undefined) | 0.765% |
| COc1cccc(NC(=S)NC(=O)c2c(Cl)c(C)nn2C)c1 | 60.9% (active) |
| COc1cccc(NC(=S)NCc2ccco2)c1 | 19.7% |
| CCCCCN(C(=O)CCC(=O)OCCOc1ccc(OC)cc1)c1c(N)n(CCCC)c(=O)[nH]c1=O | 2.74% |
| Cc1ccc(-c2csc(-c3c[nH]c4ccccc34)n2)cc1 | 62% (active) |
| CC1CCC(NC(=O)CNC(=O)c2ccc3ccccc3c2)CC1 (centres undefined) | 26.1% |
| COc1ccc(/C=N/NC(=O)c2cccc(C(F)(F)F)c2)cc1 | 0.104% |
| Cc1noc(C)c1/C=N/Nc1ccc2ccccc2n1 | 59.1% (active) |
| CC(=O)c1ccc(NC(=O)c2ccc3c(Cl)c4c(nc3c2)CCCC4)cc1 | 105% (active) |
| Cn1cccc1C(=O)NNC(=O)COc1ccc(Br)cc1 | 1.2% |
| CCOc1ccc(/C=C/C(=O)N(CC)CC(=O)NCc2cccs2)cc1OC | -14% |
| Cc1ccc(O)c(NC(=O)COc2cc(C)ccc2C)c1 | 76.7% (active) |
| CCCCn1c(N)c(N(CC(C)C)C(=O)c2cccc(S(=O)(=O)N3CCN(C(C)=O)CC3)c2)c(=O)[nH]c1=O | -4.85% |
| CCN1C(=O)[C@H]2[C@@H](c3ccc(SC4CCCCC4)c(OC)c3)N[C@@](Cc3ccccc3)(C(=O)OC)[C@H]2C1=O | -7.66% |
| N#CC1(NC(=O)COC(=O)Cc2n[nH]c(=O)c3ccccc23)CCCCC1 | 3.96% |
| CSc1nc(-c2ccccc2)nc(C(Cl)Cl)n1 | 84.8% (active) |

| SMILES | activation |
| --- | --- |
| FC(F)Oc1ccc(NC(=S)NCc2ccco2)cc1Cl | 7.43% |
| COc1ccc(-c2cc(C(=O)n3cnc4ccccc43)c3ccccc3n2)cc1 | -1.65% |
| COc1cccc(NC(=O)CSc2nccn(-c3ccc4c(c3)OCCO4)c2=O)c1 | 8.35% |
| COc1ccc(C(CNC(=O)c2cccc(NS(=O)(=O)c3ccc(C)c(F)c3)c2)N2CCCC2)cc1 (centres undefined) | -2.57% |
| CCCCC(=O)Nc1cc(C)c2c(=O)oc3ccccc3c2n1 | 6.46% |
| COc1ccccc1OCC(=O)Nc1ccccc1C(=O)NC1CC1 | 6.1% |
| CS(=O)(=O)c1ccc(Cl)c(NC(=O)Nc2ccccc2)c1 | -2.82% |
| COc1ccc(NC(=O)CN(C)C(=O)c2cccc(S(=O)(=O)N3CCN(c4ccccc4)CC3)c2)cc1 | 14.8% |
| O=C(CSc1cccc2cccnc12)N/N=C/c1cccnc1 | 161% (active) |
| Cn1cnnc1SCc1nnc(-c2ccccc2Br)o1 | 1.6% |
| Nc1cccc2c1C(=O)N(Cc1nnc(-c3ccccc3Br)o1)C2=O | 54.8% (active) |
| CC12CCC(=O)N1C(C(=O)NCCN1C(=O)S/C(=C\c3ccccc3F)C1=O)CS2 (centres undefined) | 3.07% |
| CCCCn1c(N)c(N(CC(C)C)C(=O)c2cccc(S(=O)(=O)N3CC(C)OC(C)C3)c2)c(=O)[nH]c1=O (centres undefined) | -0.424% |
| NC(=S)N/N=C/c1ccc([N+](=O)[O-])cc1 | 19.9% |
| O=c1oc(/C=C/c2ccccc2)nc2ccccc12 | -13.5% |
| CCC(=O)N1CCc2cc(Br)c(S(=O)(=O)NCCN3CCCCC3CC)cc21 (centres undefined) | -1.08% |
| CNc1nc(-c2ccccc2)cc(-c2ccccc2)n1 | 74.1% (active) |
| Cc1ccc(C)c(OCCC(=O)OCC(=O)NC(=O)NCc2ccccc2)c1 | -2.69% |
| COc1ccc(NC(=O)CN(C)C(=O)c2ccc(NC3CC3)c([N+](=O)[O-])c2)cc1 | 5.08% |
| O=C(NNC(=O)c1ccc(Cl)cc1Cl)c1cccs1 | 25.3% |
| Cc1c(NC(=O)C(C)OC(=O)c2c3c(nc4ccccc24)CCC(C)C3)c(=O)n(-c2ccccc2)n1C (centres undefined) | -5.9% |
| C/[N+]([O-])=C\c1ccc([N+](=O)[O-])o1 | -2.43% |
| O=C(CCC(=O)c1cccs1)Nc1nc2ccccc2s1 | 10.8% |
| COc1ccc(/C=C(/NC(=O)c2ccc(C)cc2)c2nc3ccccc3[nH]2)cc1OC | -0.506% |

| SMILES | activation |
| --- | --- |
| COc1cc(NC(=O)c2cc([N+](=O)[O-])ccc2Br)ccc1NC(=O)c1ccco1 | 111% (active) |
| O=C(COC(=O)c1ccccc1SCC(=O)N1CCCC1)Nc1ccccc1OC(F)F | 5.14% |
| CC(=O)Nc1ccc(/C=C/C(=O)c2ccccc2)cc1 | 30.2% |
| Cc1ccccc1NC(=O)C(C)OC(=O)CCC(=O)N(CC(C)C)c1c(N)n(CC(C)C)c(=O)[nH]c1=O (centres undefined) | -9.04% |
| COc1ccc(CCNC(=O)C(=O)NCC2CCCN2S(=O)(=O)c2cccs2)cc1OC (centres undefined) | -2.01% |
| O=C(CSc1nc2nccnc2c(=O)n1Cc1cccs1)Nc1ccccc1F | 77.1% (active) |
| CS(=O)(=O)c1ccc(Cl)c(NC(=O)COC(=O)c2ncc(Cl)c(Cl)c2Cl)c1 | 2.63% |
| COc1ccc(CNC(=O)C(=O)N2CCC3(CC2)OCCN3S(=O)(=O)c2ccc(C)cc2)cc1 | 2.08% |
| Cc1ccc(C(=O)Nc2nc3ccc(Cl)cc3s2)o1 | 44.3% |
| CC(C)N(Cc1nnc(-c2ccc(Cl)cc2)o1)C(=O)C1=COCCO1 | -12.7% |
| Cc1nnnn1/C(=C\c1ccccc1)C(=O)OCC(=O)N1CC2(C)CC1CC(C)(C)C2 (centres undefined) | 82.4% (active) |
| O=C(OCC1OC(Oc2ccc(O)cc2)C(O)C(O)C1O)c1ccccc1 (centres undefined) | -4.63% |
| COCCn1c(SCC(=O)Nc2cc(Cl)ccc2OC)nc2c(c1=O)SC(C)C2 (centres undefined) | -0.138% |
| O=C(COC(=O)c1ncc(Cl)c(Cl)c1Cl)NCc1cccs1 | -3.74% |
| CCc1noc(C)c1C(=O)Nc1nc(-c2ccccc2)cs1 | 6.16% |
| Cc1cc(C)nc(SCC(=O)c2ccc(Cl)cc2)n1 | -1.86% |
| CCCCC(=O)N/N=C(\C)CC(=O)Nc1cc(Cl)ccc1OC | 72.1% (active) |
| Cc1ccc(C2=NN(C(=O)CSc3nc(N)cc(N)n3)C(c3ccco3)C2)cc1 (centres undefined) | 22.7% |
| O=C(Cn1nc(CNc2ccc(Cl)cc2)[n+]2c1CCCCC2)c1ccc(Cl)cc1 | 19.7% |
| Cc1cccc(NC(=O)c2sc(-c3ccccc3)nc2-c2ccc([N+](=O)[O-])cc2)c1 | -61.8% |
| Cc1onc(-c2c(F)cccc2Cl)c1C(=O)N(C)CC(=O)Nc1cccc(F)c1 | -3.94% |
| COc1ccc(N2CCN(C(=O)/C(C#N)=C/c3ccccc3)CC2)cc1 | -4.53% |
| O=C(Cc1ccc(S(=O)(=O)N2CCOCC2)s1)NCCOc1ccccc1F | 3.3% |
| Cc1ccc(OCC(=O)Nc2nnc(-c3ccco3)s2)cc1 | 2.22% |

| SMILES | activation |
| --- | --- |
| CCCCn1c(N)c(N(CCC(C)C)C(=O)CC2OC(=O)c3ccccc32)c(=O)[nH]c1=O (centres undefined) | -3.07% |
| CCN(CC)S(=O)(=O)c1ccc(-c2cn3ccc(C)cc3n2)cc1 | 58.1% (active) |
| N#Cc1ccc(-c2ccc(F)cc2)nc1Sc1ccccc1 | -14.9% |
| Cc1cc(C)c(-c2csc(NC(=O)CCCc3nc4ccccc4c(=O)[nH]3)n2)c(C)c1 | -6.87% |
| O=C(CCN1C(=O)c2ccccc2C1=O)C1=NN[C@@H]2C(=O)N(c3ccc(F)cc3)C(=O)[C@H]12 | 67.2% (active) |
| COc1ccc(C(C#N)(CC(=O)O)c2cnccn2)cc1OC (centres undefined) | -7.73% |
| N#C/C(=C(\O)C(F)(F)F)c1nnc2n1CCCCC2 | 55.4% (active) |
| Cc1ccc(S(=O)(=O)N(C)c2ccc(OCC(=O)OCC(=O)N(CC#N)c3ccccc3)cc2)cc1 | 7.96% |
| COC(=O)N/N=C/c1c[n+]([O-])c2ccccc2[n+]1[O-] | 0.846% |
| NC(=O)c1ccsc1NC(=O)c1ccco1 | 26.5% |
| O=C(CSc1nc2ccc([N+](=O)[O-])cc2[nH]1)c1ccc(Cl)cc1 | 9.88% |
| COc1ccccc1NS(=O)(=O)c1ccc(C)c(C(=O)NCC(c2ccco2)N(C)C)c1 (centres undefined) | -1.37% |
| O=C(NCCC1CCCCN1S(=O)(=O)c1ccc(F)cc1)C(=O)NC1CC1 (centres undefined) | 3.8% |
| CC(OC(=O)CCCc1c[nH]c2ccccc12)C(=O)Nc1ccc(S(N)(=O)=O)cc1 (centres undefined) | 8.99% |
| Cc1cccc([C@@H]2[C@@H]3C(=O)N(Cc4ccccc4)C(=O)[C@@H]3[C@]3(Cc4ccc(Cl)cc4)C(=O)N(c4cccc(Cl)c4)C(=O)N23)c1 | 13.8% |
| O=C(Nc1ccc2c(c1)CCC2)c1ccc(Br)s1 | 71% (active) |
| CCOC(=O)C1C(=O)NC(N2CCN(c3ccccc3)CC2)=NC1c1ccco1 (centres undefined) | -4.78% |
| Cc1nn(C)cc1/C=N/NC(=O)c1sc2ccccc2c1Cl | 3.1% |
| CCCn1c(SCC(N)=O)nnc1C(C)C | 1.36% |
| COc1ccc(S(=O)(=O)N2CCC(C(=O)N3CCc4ccccc4C3)CC2)cc1OC | -2.14% |
| Cc1noc(NS(=O)(=O)c2ccc(N/C=C/C(=O)c3ccccc3)cc2)c1C | -20.4% |
| CCOc1ccc(NS(=O)(=O)c2ccc(C(=O)NCC(c3ccccc3OC)N3CCCC3)cc2)cc1 (centres undefined) | -2.02% |
